Hits are enriched below; roughly 11% of the tested compounds scored in any of these assays.
IMPase cell inh: IMPase inhibition in cells. P97697. CHO-M1 cells, IP1 accumulation, HTRF TR-FRET ratio. inhibition (IP1 accumulation), % at 46.1 µM. 120,000 tested, under 10 active. AID 901; active = well fitted curve in the direction sought with a large enough effect in the signal ratio, not every such curve was filed as active; inconclusive = small, poorly fitted or top-dose-only effect, or a change in a side signal; inactive = no such curve, though single readings can be large or run the other way; the % refers to the signal ratio;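 note: cells stimulated with carbachol in lithium chloride buffer; plate controls were DMSO basal wells for no effect and reference inhibitor wells for full effect; higher means more IMPase inhibition seen as more IP1 and lower FRET ratio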
Target sequence (P97697 whole entry, looked up): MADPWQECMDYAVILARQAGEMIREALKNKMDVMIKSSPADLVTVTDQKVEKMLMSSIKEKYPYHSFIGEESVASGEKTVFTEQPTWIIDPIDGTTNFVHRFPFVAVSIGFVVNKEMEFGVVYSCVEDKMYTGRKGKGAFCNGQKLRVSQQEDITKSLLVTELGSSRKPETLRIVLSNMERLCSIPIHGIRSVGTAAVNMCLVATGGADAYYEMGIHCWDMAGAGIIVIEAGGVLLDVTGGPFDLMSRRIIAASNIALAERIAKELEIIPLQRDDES
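Carbachol-driven Gq signalling in CHO-M1 cells (2000/well) generates IP1. Compounds that block IMPase raise IP1 and so reduce the FRET signal from Eu-anti-IP1 and d2-IP1 after a 10 min room-temperature lysis.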
HPGD inh: inhibitors of human 15-hydroxyprostaglandin dehydrogenase (HPGD); purified HPGD, NADH fluorescence kinetic, PGE2 substrate; P15428; AID 894; Potency, µM, inactives show at the highest dose activity change, negative = inhibition, usual class: inhibitors; 150,000 tested, 4.3% active; note: potency is the fitted concentration of half-maximal effect
Target sequence (P15428 whole entry, looked up): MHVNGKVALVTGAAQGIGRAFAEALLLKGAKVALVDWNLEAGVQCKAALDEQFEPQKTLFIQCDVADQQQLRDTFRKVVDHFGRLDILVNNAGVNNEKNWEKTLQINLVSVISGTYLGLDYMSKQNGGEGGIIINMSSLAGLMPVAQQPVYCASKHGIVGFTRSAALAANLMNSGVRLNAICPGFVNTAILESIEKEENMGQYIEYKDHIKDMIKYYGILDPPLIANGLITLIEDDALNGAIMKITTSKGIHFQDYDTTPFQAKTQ
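NADH formation kinetics: reaction with 30 uM PGE2 and 1 mM NAD+ (final), 20 nM enzyme, Tris-HCl pH 8 with Tween 20, after 15 min compound preincubation at room temperature. Fluorescence change, last versus first of five reads.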
IMPase Li cell: cell-permeable IMPase inhibitors with lithium potentiation; CHO-M1 cells, IP1 TR-FRET (IP-One), carbachol + lithium; Potency, µM (doses to about 59.4 µM), for the others: at the top dose activity, negative = IMPase inhibition, usual class: inhibitors; 210,000 tested, 0.35% active; AID 1457; active = well fitted curve in the direction sought with a large enough effect; inconclusive = small, poorly fitted or top-dose-only effect, or another doubt; inactive = no such curve, though single readings can be large; an effect the other way counts as inactive or inconclusive;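 note: IP1 builds up when IMPase is blocked and the TR-FRET signal falls; potency is the fitted concentration of half-maximal effect; plate controls were basal vehicle for no effect and high inhibitor control for full effect; nearly all actives have a fitted effect of over 50% in size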
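Readout is a homogeneous TR-FRET IP1 immunoassay (Ex 320, Em 665 and 620), where raised cytosolic IP1 lowers signal. Cells were CHO-M1 treated 30 min at 37C with test compounds plus a little lithium; AC50 values came from Hill-equation fitting.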
ALOX12 inhib: blocks human 12-lipoxygenase activity; 150,000 tested, 0.12% active; purified 12-hLO, xylenol orange hydroperoxide absorbance; Potency, µM (titrated, usually from 57.1 µM), for inactives: top-dose activity change, negative = inhibition, usual class: inhibitors; P18054; AID 1452; active = well fitted curve in the direction sought with a large enough effect; inconclusive = small, poorly fitted or top-dose-only effect, or another doubt; inactive = no such curve, though single readings can be large; an effect the other way counts as inactive or inconclusive; note: potency is the fitted concentration of half-maximal effect; nearly all actives have a fitted effect of over 55% in size
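Purified human 12hLO (150 nM), preincubated 15 min with compound, then 40 uM arachidonic acid for 30 min, room temperature, Hepes pH 7.0 with 0.01% Triton X-100. Hydroperoxide detected by ferrous iron/xylenol orange; 573/405 nm absorbance ratio gives reaction progress.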
PNC assembly inh: inhibitors of perinucleolar compartment assembly; PC3M PTB-GFP, PNC prevalence imaging, 16 h; hits give low values; 140,000 tested, 3.1% active; activity change (PNC), negative = inhibition, % at 10 µM;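 active = readout at or below -70, meaning at least 70% loss of cells showing the perinucleolar compartment, a nuclear body marking cancer cells; inconclusive = readout between -30 and a set limit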;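 note: plate controls were DMSO wells for no effect and camptothecin positive control wells for full effect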
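PC3M cells stably expressing PTB-GFP, 750–1000 cells/well, treated 16 h at 37 °C with compound (23 nl of library stock), in duplicate. After paraformaldehyde fixation and Hoechst stain, imaged at 20x; PNC prevalence scored by image analysis.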
ALDH1A1 inh: blocks purified human ALDH1A1 activity. Purified ALDH1A1, NADH fluorescence, propionaldehyde substrate. P00352. 220,000 tested, 7.3% active. Potency, µM (highest dose often 75.3 µM), for inactives: at the highest dose activity, negative = inhibition, most hits filed as inhibitors;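 note: potency is the fitted concentration of half-maximal effect; plate controls were no enzyme wells and a reference inhibitor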
Numbers without * were called inactive; ? = inconclusive; . = no result given; [ ] = dose if it differs, or a comment. Unless noted, calls come from the whole dose curve; as a rule, active = well fitted inhibition curve with a large enough effect (not every such curve was filed as active); inconclusive = small, poorly fitted or top-dose-only effect, or another doubt; inactive = no such curve, though single readings can be large or run the other way. Unless noted, % is set by controls: 0 for no effect and ±100 for the full control effect.

SMILES | IMPase cell inh | HPGD inh | IMPase Li cell | ALOX12 inhib | PNC assembly inh | ALDH1A1 inh
O=C(CSc1nnc(-c2cccnc2)o1)OC1CCCCC1 | 1.4 | -14.1% | 21.5%[38.3 µM] | 2.3% | -26.7 | 10µM*
Cc1cccc(-n2c(SCC(=O)NCc3ccco3)nc3ccccc3c2=O)c1 | 0.1 | -7.1% | -3.1%[38.3 µM] | 0.5% | -12.1 | -0.4%
COc1ccc(CCN2CCCn3c2nc2c3c(=O)n(Cc3ccccc3F)c(=O)n2C)cc1OC | 13.0 | ? | 17.1%[38.3 µM] | -4.3% | 12.1 | 3.55µM*
CN(C)C(=O)c1ccc(NC(=O)c2cccnc2)cc1 | 5.0 | 31.6µM* | 30.8%[38.3 µM] | -3.8% | 0.6 | -0.5%
Cc1nc2cnc(Oc3ccccc3)nc2n(-c2ccccc2)c1=O | . | -10.2% | 2.4% | -1.8% | . | 22.4µM*
Cc1ccc(-c2n[nH]c(=S)n2/N=C/c2cccs2)cc1 | 18.3 | 12.6µM* | -3.2% | -5.8% | 42.8 | ?
Cc1ccc2sc(NNC(=O)c3cc(=O)c4ccccc4o3)nc2c1C | . | . | 19.3% | . | . | 12.6µM*
Nc1ccc(F)cc1F | . | -10.2% | 4.1% | -1.7% | . | ?
Cc1ccc(Nc2c([N+](=O)[O-])cc(C(=O)N3CC(=O)Nc4ccccc43)cc2[N+](=O)[O-])c(C)c1 | 3.2 | 15.8µM* | 17.1%[38.3 µM] | -4.4% | -7.2 | 8.4%
O=C(CSc1nc2c(c(=O)[nH]1)CCC2)Nc1cccc(Cl)c1 | -0.3 | 14.1µM* | -4.4%[38.3 µM] | -9.1% | -1.2 | -0.1%
COc1cc2c(cc1NC(=O)CSc1ccccn1)oc1ccccc12 | 5.2 | -3.0% | 6.8%[38.3 µM] | 1.2% | 89.1 | 6.9%
CCCn1c(SCC(=O)Nc2nnc(C(C)C)s2)nc2c1c(=O)n(C)c(=O)n2C | 9.9 | . | . | 1.3% | -6.7 | -2.9%
COc1cccc(CNc2ncn[nH]2)c1OCc1ccccc1F | . | . | 11.5% | . | . | ?
CCN1C/C(=C/c2cccc([N+](=O)[O-])c2)C(=O)/C(=C/c2cccc([N+](=O)[O-])c2)C1 | . | -1.9% | 13.9% | 3.7% | -123.3* | ?
COc1ccc2nc3c(c([Si](C)(C)C(C)(C)C)c2c1)Cn1c-3cccc1=O | . | ? | 5.0% | -10.9% | . | 22.4µM*
CSc1cccc(NS(=O)(=O)c2cccc3nsnc23)c1 | 15.8 | -14.3% | 20.2%[38.3 µM] | -14.0% | 11.5 | ?
CN(C)C1C(=O)C(C(N)=O)=C(O)[C@@]2(O)C(=O)C3=C(O)c4c(O)ccc(Cl)c4[C@@H](O)C3C[C@@H]12 (stereo partly drawn) | . | -22.3% | 10µM* | . | . | -6.2%
C=CCOc1c(OC)cc(Cl)cc1C1NC(=O)NC(C)=C1C(C)=O (stereo not drawn) | 4.2 | -3.9% | -6.1%[38.3 µM] | -9.0% | 9.5 | 10.3%
CCOc1ccccc1Nc1ccc(C(=O)O)cc1NC(C)=O | 2.1 | 22.4µM* | 37.9%[38.3 µM] | 5.6% | -21.3 | ?
Cc1ccc(S(=O)(=O)Nc2ccc(O)c(C(=O)O)c2)c(C)c1 | . | -8.9% | . | -9.7% | . | ?
Cc1ccc(NC2CC(=O)N(c3ccc(C)cc3)C2=O)cc1 (stereo not drawn) | -6.3 | -8.4% | 30.3%[38.3 µM] | -6.2% | 47.7 | 3.8%
Cc1ccc(C2/C(=C(\O)c3cnn(-c4ccccc4)c3C)C(=O)C(=O)N2CCN(C)C)o1 (stereo not drawn) | 9.3 | -19.7% | -1.8%[38.3 µM] | -7.7% | -29.8 | 2.3%
COc1cc(NC(=O)c2cc(C(C)C)on2)c(OC)cc1Cl | -1.3 | ? | 31.5%[38.3 µM] | 5.7% | ? | 7.94µM*
O=C(Nc1nc2c(F)cc(F)cc2s1)C1CC(=O)N(Cc2ccco2)C1 (stereo not drawn) | . | . | . | . | . | 14.1µM*
CCOC(=O)c1c(NC(=O)c2cc(-c3ccc(Cl)s3)nc3ccccc23)sc(C(N)=O)c1C | -7.8 | -5.5% | -2.5% | 1.6% | -21.0 | 7.1%
C=C1c2c(Cl)ccc(O)c2C(O)=C2C(=O)[C@@]3(O)C(O)=C(C(N)=O)C(=O)[C@@H](N(C)C)[C@@H]3[C@@H](O)[C@H]12 | 1.1[20.6 µM] | -21.2% | -8.5% | -5.8%[25.6 µM] | . | ?
O=C(COC(=O)c1ccc(Br)o1)Nc1nc2c(F)c(F)c(F)cc2s1 | . | . | . | . | . | 22.4µM*
S=C(NCCc1ccccc1)N1CCN(C(c2ccccc2)c2ccccc2)CC1 | . | -13.0% | 0.4% | -5.8% | 25.8 | ?
CCOc1ccccc1-n1cnc2cc(C(=O)NCc3ccco3)ccc21 | 4.0 | 15.8µM* | 2.0%[38.3 µM] | -1.4% | -29.8 | -15.5%

Screening results (PubChem)
